Results from PubChem BioAssay AID1159580 (chemical genetic matrix, 2015).
Hit rate of the full screen: of about 5,500 compounds, about 2,000 (36%) were called active. About 18% were inconclusive and are not listed. Cut-off read from the data, not from the text of the source: active = normalized growth mostly below about 0.91 (no sharp cut-off); inconclusive = no clear call, values can overlap the other calls; inactive = mostly above about 0.92. Some of the results follow.

Experiment: chemical genetic growth profiling, strain panel (AID 1159580);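 note: tested at 20 µM; growth read once vehicle control cultures reached saturation at 30 °C; 1 = growth at the plate median or of vehicle wells; lower values mean less growth of the strain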
Settings: growth OD

Measured: normalized growth

CCOC(=O)c1c(C)cc(O)c(C=O)c1O
active: S. cerevisiae deletion strains, locus YJR075W, strain HOC1, hits give low values 0.272 | S. cerevisiae deletion strains, locus YKL009W, strain mrt4, hits give low values 0.446 | S. cerevisiae deletion strains, locus YKL068W, hits give low values 0.799 | S. cerevisiae deletion strains, locus YKL085W, strain MDH1 (second series), hits give low values 0.528 | S. cerevisiae deletion strains, locus YKL085W, strain MDH1, hits give low values 0.528 | S. cerevisiae deletion strains, locus YKL160W, strain elf1, hits give low values 0.655 | S. cerevisiae deletion strains, locus YKL190W, strain CNB1, hits give low values 0.108 | S. cerevisiae deletion strains, locus YKR001C, strain vps1, hits give low values 0.103 | S. cerevisiae deletion strains, locus YKR026C, strain gcn3, hits give low values 0.823 | S. cerevisiae deletion strains, locus YKR091W, strain srl3, hits give low values 0.851 | S. cerevisiae deletion strains, locus YLL001W, strain dnm1, hits give low values 0.568 | S. cerevisiae deletion strains, locus YLL026W, hits give low values 0.706 | S. cerevisiae deletion strains, locus YLL041C, strain sdh2, hits give low values 0.823 | S. cerevisiae deletion strains, locus YLR027C, strain aat2, hits give low values 0.593 | S. cerevisiae deletion strains, locus YLR039C, strain RIC1, hits give low values 0.0958 | S. cerevisiae deletion strains, locus YLR058C, strain SHM2, hits give low values 0.202 | S. cerevisiae deletion strains, locus YLR102C, strain apc9, hits give low values 0.221 | S. cerevisiae deletion strains, locus YLR113W, strain HOG1, hits give low values 0.157 | S. cerevisiae deletion strains, locus YLR221C, strain rsa3, hits give low values 0.499 | S. cerevisiae deletion strains, locus YLR258W, strain gsy2, hits give low values 0.681 | S. cerevisiae deletion strains, locus YLR262C, strain YPT6 (second series), hits give low values 0.153 | S. cerevisiae deletion strains, locus YLR262C, strain YPT6, hits give low values 0.113 | S. cerevisiae deletion strains, locus YLR268W, strain sec22, hits give low values 0.091 | S. cerevisiae deletion strains, locus YLR320W, strain mms22, hits give low values 0.292 | S. cerevisiae deletion strains, locus YLR330W, strain CHS5, hits give low values 0.176 | S. cerevisiae deletion strains, locus YLR342W, strain FKS1 (second series), hits give low values 0.159 | S. cerevisiae deletion strains, locus YLR342W, strain FKS1, hits give low values 0.586 | S. cerevisiae deletion strains, locus YLR357W, strain rsc2, hits give low values 0.772 | S. cerevisiae deletion strains, locus YLR370C, strain arc18, hits give low values 0.656 | S. cerevisiae deletion strains, locus YLR371W, strain rom2, hits give low values 0.158 | S. cerevisiae deletion strains, locus YLR384C, strain iki3, hits give low values 0.718 | S. cerevisiae deletion strains, locus YLR418C, strain cdc73, hits give low values 0.13 | S. cerevisiae deletion strains, locus YML016C, strain PPZ1, hits give low values 0.344 | S. cerevisiae deletion strains, locus YML032C, strain rad52, hits give low values 0.137 | S. cerevisiae deletion strains, locus YML120C, strain ndi1, hits give low values 0.652 | S. cerevisiae deletion strains, locus YML124C, strain tub3, hits give low values 0.262 | S. cerevisiae deletion strains, locus YMR058W, strain fet3, hits give low values 0.0978 | S. cerevisiae deletion strains, locus YMR078C, strain ctf18, hits give low values 0.112 | S. cerevisiae deletion strains, locus YMR125W, strain sto1, hits give low values 0.673 | S. cerevisiae deletion strains, locus YMR129W, hits give low values 0.722 | S. cerevisiae deletion strains, locus YMR205C, strain PFK2, hits give low values 0.47 | S. cerevisiae deletion strains, locus YMR223W, strain ubp8, hits give low values 0.2 | S. cerevisiae deletion strains, locus YMR231W, strain pep5, hits give low values 0.311 | S. cerevisiae deletion strains, locus YMR263W, strain SAP30, hits give low values 0.353 | S. cerevisiae deletion strains, locus YMR307W, strain GAS1, hits give low values 0.133 | S. cerevisiae deletion strains, locus YNL067W, strain RPL9B, hits give low values 0.201 | S. cerevisiae deletion strains, locus YNL071W, strain lat1, hits give low values 0.248 | S. cerevisiae deletion strains, locus YNL128W, strain TEP1, hits give low values 0.237 | S. cerevisiae deletion strains, locus YNL153C, strain GIM3, hits give low values 0.205 | S. cerevisiae deletion strains, locus YNL183C, strain NPR1, hits give low values 0.0359 | S. cerevisiae deletion strains, locus YNL209W, strain ssb2, hits give low values 0.392 | S. cerevisiae deletion strains, locus YNL233W, strain BNI4, hits give low values 0.153 | S. cerevisiae deletion strains, locus YNL248C, strain rpa49, hits give low values 0.635 | S. cerevisiae deletion strains, locus YNL250W, strain rad50, hits give low values 0.514 | S. cerevisiae deletion strains, locus YNL271C, strain bni1, hits give low values 0.347 | S. cerevisiae deletion strains, locus YNL298W, strain CLA4, hits give low values 0.382 | S. cerevisiae deletion strains, locus YNL307C, strain MCK1, hits give low values 0.0757 | S. cerevisiae deletion strains, locus YNL322C, strain KRE1 (second series), hits give low values 0.797 | S. cerevisiae deletion strains, locus YNL322C, strain KRE1, hits give low values 0.207 | S. cerevisiae deletion strains, locus YNR049C, strain mso1, hits give low values 0.796 | S. cerevisiae deletion strains, locus YNR052C, strain pop2, hits give low values 0.155 | S. cerevisiae deletion strains, locus YOL006C, strain TOP1, hits give low values 0.137 | S. cerevisiae deletion strains, locus YOL147C, strain pex11, hits give low values 0.0808 | S. cerevisiae deletion strains, locus YOR001W, strain rrp6, hits give low values 0.604 | S. cerevisiae deletion strains, locus YOR061W, strain CKA2, hits give low values 0.486 | S. cerevisiae deletion strains, locus YOR069W, strain VPS5, hits give low values 0.255 | S. cerevisiae deletion strains, locus YOR070C, strain gyp1, hits give low values 0.535 | S. cerevisiae deletion strains, locus YOR080W, strain dia2, hits give low values 0.642 | S. cerevisiae deletion strains, locus YOR083W, strain WHI5, hits give low values 0.674 | S. cerevisiae deletion strains, locus YOR106W, strain vam3, hits give low values 0.358 | S. cerevisiae deletion strains, locus YOR136W, strain idh2, hits give low values 0.267 | S. cerevisiae deletion strains, locus YOR144C, strain elg1, hits give low values 0.136 | S. cerevisiae deletion strains, locus YOR184W, strain ser1, hits give low values 0.0931 | S. cerevisiae deletion strains, locus YOR231W, strain MKK1, hits give low values 0.142 | S. cerevisiae deletion strains, locus YOR265W, strain rbl2, hits give low values 0.697 | S. cerevisiae deletion strains, locus YOR270C, strain vph1, hits give low values 0.263 | S. cerevisiae deletion strains, locus YOR290C, strain snf2, hits give low values 0.558 | S. cerevisiae deletion strains, locus YOR316C, strain cot1, hits give low values 0.213 | S. cerevisiae deletion strains, locus YPL051W, strain arl3, hits give low values 0.225 | S. cerevisiae deletion strains, locus YPL055C, strain LGE1, hits give low values 0.171 | S. cerevisiae deletion strains, locus YPL078C, strain atp4, hits give low values 0.558 | S. cerevisiae deletion strains, locus YPL106C, strain sse1, hits give low values 0.708 | S. cerevisiae deletion strains, locus YPL240C, strain hsp82, hits give low values 0.75 | S. cerevisiae deletion strains, locus YPL241C, strain CIN2, hits give low values 0.224 | S. cerevisiae deletion strains, locus YPL256C, strain CLN2, hits give low values 0.15 | S. cerevisiae deletion strains, locus YPR119W, strain clb2, hits give low values 0.164 | S. cerevisiae deletion strains, locus YPR141C, strain kar3, hits give low values 0.704 | S. cerevisiae deletion strains, locus YPR163C, strain tif3, hits give low values 0.0943 | S. cerevisiae deletion strains, locus YPR167C, strain met16, hits give low values 0.252 | S. cerevisiae deletion strains, strain wtn01, hits give low values 0.166 | S. cerevisiae strains, strain wild type, hits give low values 0.162
inactive: S. cerevisiae deletion strains, locus YOL012C, strain htz1 0.305
